From PubChem BioAssay AID743445 (Broad Institute, 2014) come the findings set out here.

In all, about 310,000 compounds went through this assay and about 1,700 (0.55%) were called active. Rule as the data show it: active = inhibition above about 50%; inactive = the rest. Many of the other results were omitted from the sample, so actives are more common in it than they were.

In this test the target is Histone-lysine N-methyltransferase NSD2 (Homo sapiens) (UniProt O96028). Briefly: blockers of NSD2 lysine methylation activity – biochemical, AlphaScreen, single concentration, set 2, primary screen (AID 743445). The settings on record: NSD2 peptide methylation, 120 min, at 12.5 µM, stronger effect = higher value.
Sequence of Histone-lysine N-methyltransferase NSD2 (Homo sapiens) (O96028 whole entry, looked up): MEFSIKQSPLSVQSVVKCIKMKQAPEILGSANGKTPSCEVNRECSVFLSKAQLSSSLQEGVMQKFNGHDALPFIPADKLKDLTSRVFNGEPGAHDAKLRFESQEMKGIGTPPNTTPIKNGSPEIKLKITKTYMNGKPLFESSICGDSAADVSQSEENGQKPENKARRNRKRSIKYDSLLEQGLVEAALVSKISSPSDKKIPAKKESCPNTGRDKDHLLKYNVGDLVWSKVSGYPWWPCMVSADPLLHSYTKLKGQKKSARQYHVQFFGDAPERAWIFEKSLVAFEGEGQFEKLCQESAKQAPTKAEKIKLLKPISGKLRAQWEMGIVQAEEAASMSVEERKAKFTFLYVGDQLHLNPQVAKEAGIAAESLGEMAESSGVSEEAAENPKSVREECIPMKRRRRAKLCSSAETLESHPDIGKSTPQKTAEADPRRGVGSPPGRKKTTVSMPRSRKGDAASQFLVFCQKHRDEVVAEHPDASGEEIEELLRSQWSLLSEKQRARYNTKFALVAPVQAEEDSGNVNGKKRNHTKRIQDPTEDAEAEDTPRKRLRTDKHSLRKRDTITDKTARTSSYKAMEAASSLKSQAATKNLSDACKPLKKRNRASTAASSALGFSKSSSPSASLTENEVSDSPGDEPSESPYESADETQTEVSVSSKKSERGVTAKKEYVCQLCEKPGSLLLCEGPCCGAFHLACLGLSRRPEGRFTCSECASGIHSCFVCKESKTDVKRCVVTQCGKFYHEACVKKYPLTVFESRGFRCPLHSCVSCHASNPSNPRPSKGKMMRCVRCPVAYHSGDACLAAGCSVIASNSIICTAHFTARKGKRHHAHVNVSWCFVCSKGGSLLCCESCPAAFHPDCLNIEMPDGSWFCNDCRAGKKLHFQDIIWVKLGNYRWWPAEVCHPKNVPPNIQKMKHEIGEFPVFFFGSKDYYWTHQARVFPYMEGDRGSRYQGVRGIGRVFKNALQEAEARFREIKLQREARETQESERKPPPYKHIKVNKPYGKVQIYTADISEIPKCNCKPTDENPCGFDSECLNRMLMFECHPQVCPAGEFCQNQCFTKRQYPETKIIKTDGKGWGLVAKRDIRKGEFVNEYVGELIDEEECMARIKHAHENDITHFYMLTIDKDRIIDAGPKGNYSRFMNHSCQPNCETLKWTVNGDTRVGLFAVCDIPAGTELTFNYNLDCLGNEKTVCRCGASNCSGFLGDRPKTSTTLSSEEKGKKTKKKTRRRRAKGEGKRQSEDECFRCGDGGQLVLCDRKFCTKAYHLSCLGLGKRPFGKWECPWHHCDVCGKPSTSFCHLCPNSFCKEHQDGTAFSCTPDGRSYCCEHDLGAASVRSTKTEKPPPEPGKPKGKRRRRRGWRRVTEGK
For `CCOc1cc(NC(=S)NCCCOC)c(OCC)cc1NC(=O)c1ccco1`, the inhibition is 1.89% (inactive).
For `O=C(NCc1ccco1)c1nc(-c2ccccc2)n(-c2ccccc2)n1`, the inhibition is 59.6% (active).
The same measure for `OC(c1ccccc1)c1nc(-c2cnc3ccccc3c2)cs1` (centres undefined): 2.58% (inactive); for `Cc1ccc(S(=O)(=O)N(C)C)cc1NC(=O)COC(=O)/C=C/c1cccs1`: 0.889% (inactive); for `CCn1c2ccccc2c2cc(NC(=O)CSc3nnc(-c4ccccc4)n3-c3ccc(C)cc3)ccc21`: 0.529% (inactive).
For the compound `COCCNC(=O)Nc1ccc2nc(-c3ccco3)c(-c3ccco3)nc2c1`, the inhibition was 104% (active).
The same measure for `CC(NCc1ccco1)C(=O)N1CCCCC1` (centres undefined): 0.508% (inactive); for `O=C(NCc1cccnc1)c1cc(C2CCCN(C(=O)CCCc3ccccc3)C2)on1` (centres undefined): -1.28% (inactive); for `N#Cc1ccc(CSc2nnc3ccccn23)cc1`: -1.73% (inactive).
The same measure for `COc1ccc(-n2c(SCC(=O)Nc3ccc(C)c(Cl)c3)nc3ccccc3c2=O)cc1`: 5.51% (inactive); for `COC(=O)CC1CCc2cc(C)cc(C(CC(C)C)NC(=O)[C@H](CC(C)C)NC(=O)OCc3ccccc3)c2O1` (some centres undefined): -2.73% (inactive).
Next, `Cc1ccc(S(=O)(=O)N(C)C)cc1NC(=O)/C=C/c1cccs1`: 57.7% (active); `COC(=O)c1nc(NC(=O)c2ccc(F)cc2)n[nH]1`: -3.85% (inactive).
Take `O=C(NCc1ccco1)c1nc2ncccn2n1`: the inhibition was -4.87% (inactive).
Next, `O=C(CN1C(=O)c2ccc([N+](=O)[O-])cc2C1=O)Nc1nnc(C2CC2)s1`: 57.6% (active); `CC1(C(=O)Nc2cccc3c2CCCC3)CCN1C(=O)CCc1ccc(Cl)cc1Cl` (centres undefined): -2.57% (inactive); `CCOC(=O)N1CCC(NC(=O)C(NS(=O)(=O)c2ccc3c(c2)CCN3C(=O)CC)C(C)C)CC1` (centres undefined): 17.1% (inactive).
For `CCc1ccc(NC(=O)Cn2nnc(C(=O)NCc3ccc(OC)cc3)c2N)cc1`, the inhibition was -10.9% (inactive).
`Nn1c(SCC(=O)Nc2cccc3ccccc23)nnc1-c1cc(-c2ccc(F)cc2)n[nH]1`: the inhibition is 8.09% (inactive).
Next, `C/C(=N\O)C1(C)N(O)C(C)(C)C(c2ccc(Br)cc2)=[N+]1[O-]` (centres undefined): -1.39% (inactive).
Next, `Cc1nc([N+](=O)[O-])cn1CC(=O)Nc1ccc(Cl)cc1`: -0.868% (inactive); `O=C(NNC(=O)c1ccc(Cl)nc1)c1ccc(Br)cc1`: 98.9% (active).
The same measure for `Cn1c(=O)c2cc(NC(=O)NCCc3cccs3)ccc2n1Cc1cccc(C(F)(F)F)c1`: 0.114% (inactive).
Turning to `O=S(=O)(c1ccccc1)N1CCC(c2nc3ccccc3o2)CC1`, the inhibition was -2.44% (inactive).
In the case of `O=S(=O)(Nc1ccc(C(O)(C(F)(F)F)C(F)(F)F)cc1)c1ccc(-c2ccccn2)s1`, the inhibition was 11.8% (inactive).
As to `O=C(NCc1ccco1)C1CCCN(S(=O)(=O)c2ccc(Cl)s2)C1` (centres undefined), the inhibition is 1.68% (inactive).
Take `O=C(C1CCN(S(=O)(=O)c2ccccc2)CC1)N1CCN(C2CCCCC2)CC1`: the inhibition was 0.491% (inactive).
Next, `O=C(CSc1nnc(COc2ccccc2)n1Cc1ccco1)c1ccc2ccccc2c1`: 0.338% (inactive); `c1csc(-c2nnc(SCc3nc4ccccc4[nH]3)o2)c1`: -7.8% (inactive).
In the case of `Cc1cccc(N2C(=O)c3cccnc3C2=O)c1`, the inhibition was -1.99% (inactive).
Next, `CCN1CCN(CCNC(=O)c2ccc3c(c2)NC(=O)/C(=C\c2cccc(Cl)c2)S3)CC1`: 2.99% (inactive).
For the compound `O=C(Nc1ccccc1C(=O)Nc1ccc(F)cc1)c1ccccc1F`, the inhibition was 0.274% (inactive).
Next, `C=CCNCCCCOc1ccccc1`: 73.8% (active).
Next, `O=C(Nc1ccccc1)N1CCN(Cc2nc3ccccc3c(=O)[nH]2)CC1`: -3.56% (inactive); `Cc1ccc(CC2(C)C(=O)Nc3ccc(OC(F)(F)F)cc32)cc1` (centres undefined): -1.93% (inactive).
Take `O=C(NNS(=O)(=O)Cc1ccccc1)c1ccc([N+](=O)[O-])cc1`: the inhibition was -3.19% (inactive).
Next, `Cc1occc1C(=O)N/N=C/c1ccc(-c2cccc([N+](=O)[O-])c2)o1`: 1.62% (inactive).
The same measure for `CCOc1ccc(CCN2C(=O)c3cccnc3C2=O)cc1OCC`: -2.42% (inactive).
For the compound `CC(=O)Nc1ccc(S(=O)(=O)Nc2ccc(N3CCCCC3)cc2)cc1`, the inhibition is 11.4% (inactive).
The same measure for `CCNC(=O)C1(C)CCCN(C(=O)c2ccc3ccccc3n2)C1` (centres undefined): 104% (active); for `Cc1ccc(-n2c(SCC(=O)Nc3ccc(S(=O)(=O)Nc4nccs4)cc3)nnc2-c2ccccn2)cc1`: 10.5% (inactive); for `O=C(NCc1ccc(Cl)cc1)C1CCCN(c2nc3ccccc3o2)C1` (centres undefined): -10.7% (inactive).
The same measure for `Nc1ccn([C@@H]2O[C@H](C(=O)N[C@H]3CCCCNC3=O)[C@@H](O)[C@H]2O)c(=O)n1`: -3.79% (inactive).
With `Cc1cc(=O)[nH]c(N/N=C/c2c(C)nn(-c3ccccc3Cl)c2Cl)n1`, the inhibition is 69.3% (active).
For the compound `CCN1CCCC1CNC(=O)c1cc2cc(OC)c(OC)cc2[nH]1` (centres undefined), the inhibition is 17.7% (inactive).
The same measure for `CC(=O)c1cccc(-c2cnc3c(NC=O)cc(-c4ccc(N5CCN(C)CC5)cc4)cn23)c1`: 2.68% (inactive); for `CC(C)CSc1nnc(-c2cccnc2)n1Cc1ccccc1`: -2.26% (inactive).
The same measure for `C/C(=N/NC(=O)CCc1ccccc1)c1ccco1`: 51.2% (active); for `Cc1nn(-c2ccccc2)c(Cl)c1/C=C/C(=O)c1ccc(O)cc1`: -0.695% (inactive).
Next, `CCOc1ccc(Cl)cc1-c1cc(C(=O)NCc2cccs2)[nH]n1`: 0.509% (inactive).
Regarding `O=C(CN1CCCc2ccccc21)NCc1ccc(F)cc1`, the inhibition was 0.199% (inactive).
In the case of `CCOc1ccc(C(c2c(C)[nH][nH]c2=O)c2c(C)[nH][nH]c2=O)cc1OCC`, the inhibition is 10.6% (inactive).
The same measure for `CCN1CCCC1CNC(=O)c1ccc2c(c1)NC(=O)/C(=C\c1ccccc1F)S2` (centres undefined): 21.8% (inactive); for `Cc1nc2cc(NC(=O)NCc3ccccc3)ccc2o1`: -1.07% (inactive).
For the compound `Cc1[nH][nH]c(=O)c1C(c1ccc(-c2ccc(Cl)cc2)o1)c1c(C)[nH][nH]c1=O`, the inhibition is 105% (active).
`CCOC(=O)c1c(C)[nH]c(C(=O)NCCN2CCOCC2)c1C`: the inhibition is 74.8% (active).
Next, `Cc1nc2ccc(C(=O)N3CCN(C(=O)C(C)(C)C)CC3)cc2n1C1CCCC1`: -2.3% (inactive); `CCOc1ccccc1Nc1nnc(SCC(=O)Nc2cc(C)on2)s1`: -5.24% (inactive).
The same measure for `COc1ccc(CSc2nnc(-c3cccc(C)c3)n2C)cc1`: 0.584% (inactive); for `CN(CCOc1ccccc1)Cc1nc2cc(Cl)ccc2c(=O)[nH]1`: -1.91% (inactive).
Next, `COC(=O)C1=C(C)N(Cc2cccc(C(F)(F)F)c2)C(=NCc2ccccc2)NC1c1ccccc1C(F)(F)F` (centres undefined): -2.64% (inactive); `COC(=O)[C@H](Cc1ccccc1)NC(=O)Nc1ccc(OC)cc1`: -1.09% (inactive).
In the case of `Clc1ccc(-n2c(COc3ccccc3)nnc2SCc2nc3ccccc3[nH]2)cc1`, the inhibition was 1.86% (inactive).
Next, `COc1ccc(S(=O)(=O)NCCCc2ccccc2)cc1`: -2.03% (inactive).
